Percent Effect data for 51 compounds are collected here from ChEMBL document CHEMBL3988442, “University of Dundee, Small-Polar-MMV Screening Library” (2021).

Assay [1] has as its target T1, Aspartate--tRNA(Asp/Asn) ligase (Mycobacterium tuberculosis (strain ATCC 25618 / H37Rv)) (UniProt P9WFW3). Further: in the data most compounds retested in dose-response had high values.
T1 sequence (whole entry): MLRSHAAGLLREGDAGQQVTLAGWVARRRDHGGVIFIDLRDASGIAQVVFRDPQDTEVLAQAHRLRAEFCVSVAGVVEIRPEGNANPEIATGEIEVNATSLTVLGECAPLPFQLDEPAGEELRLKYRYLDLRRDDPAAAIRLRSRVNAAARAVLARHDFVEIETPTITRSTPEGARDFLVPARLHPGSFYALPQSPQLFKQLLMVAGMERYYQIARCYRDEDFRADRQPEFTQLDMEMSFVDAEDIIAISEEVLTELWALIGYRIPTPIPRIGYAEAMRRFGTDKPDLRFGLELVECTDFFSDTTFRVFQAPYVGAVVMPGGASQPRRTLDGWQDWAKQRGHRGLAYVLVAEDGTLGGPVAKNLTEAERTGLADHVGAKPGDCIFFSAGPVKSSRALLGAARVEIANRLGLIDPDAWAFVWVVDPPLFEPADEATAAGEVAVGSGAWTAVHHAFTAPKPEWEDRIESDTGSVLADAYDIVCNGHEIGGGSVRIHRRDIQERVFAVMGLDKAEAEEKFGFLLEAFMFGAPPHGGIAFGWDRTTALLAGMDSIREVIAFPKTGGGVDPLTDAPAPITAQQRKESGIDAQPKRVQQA
In words: Assay for Asp RNA synthetase-1 from Mycobacterium tuberculosis. Format: functional. Further details: scale not given: direction of the effect not stated beside the values. To be noted: 30 µM.

Assay [2] has as its target Shiga toxin 2 (Escherichia coli O157:H7) (UniProt P09385+P09386). In words: E. coli 0.157:H7 Shiga Toxin SOP - stx2 screening assay. To be noted: 30 µM. Format: functional. Further details: scale not given: direction of the effect not stated beside the values.

As for `O=C(Cc1csc(-c2ccco2)n1)N1CCN(c2cnccn2)CC1`, the figures for the Percent Effect in assay [1] and in assay [2] were -2.43% and -70.6%, respectively.
For `CC(C)c1ccc(-c2nnn(CCNS(C)(=O)=O)n2)cc1`, in that order: -1.05% and -43.9%.
For `NS(=O)(=O)CCNC(=O)c1nnn(-c2ccccc2)c1C1CC1`, in that order: 2.35% and -12.7%.
Taken in the same sequence, the figures for `CNc1cc(C)nc(C2CN(Cc3ccc(C)nc3)CCO2)c1` (configuration not stated) were 0.61% and 3.79%.
Take `Cc1csc(N2CCN(C(=O)Cc3ccsc3)CC2)n1`: the Percent Effect in assay [1] was 6.55%; in assay [2] it was -7.04%.
Taken in the same sequence, the figures for `COCCNC(=O)Nc1ccc(-n2cncn2)c(F)c1` were -2.66% and 12.3%.
For `CCN1CC(C(=O)N2CCC(Oc3ccccc3Cl)CC2)CC1=O` (configuration not stated), in that order: 2.64% and -34.4%.
Consider `CNc1cc(CNC(=O)c2ccccc2)nc(-c2ccncc2)n1`, for which the Percent Effect was -4.09% in assay [1] and 11.3% in assay [2].
Taken in the same sequence, the figures for `COc1ccccc1OCC(=O)NS(=O)(=O)c1ccc(C)s1` were -0.394% and 3.1%.
Turning to `CC(C)CC(=O)N1CCCn2cnc(CN3CCCC3=O)c2C1`, the Percent Effect in assay [1] was -3.68%; in assay [2], -15.8%.
For `O=C(c1cccs1)N1CCC(Cn2nc(-c3ccco3)ccc2=O)CC1`, in that order: -3.23% and 5.24%.
Taken in the same sequence, the figures for `c1ccc(CC2CCN(Cc3ccnc(-c4cccnc4)n3)CC2)cc1` were 0.908% and -6.53%.
Taken in the same sequence, the figures for `Cc1ccc(N2CCCC(NCC(=O)NCC3CC3)C2)nn1` (configuration not stated) were -5.2% and -32.6%.
In the case of `CC(C)c1cc(C(=O)N2CCN(Cc3ccsc3)CC2)n[nH]1`, the Percent Effect is -1.06% in assay [1] and 9.72% in assay [2].
Taken in the same sequence, the figures for `CNC(=O)Nc1cc(-c2ccc(Br)cc2)nn1CCO` were -3.53% and 7.53%.
For `CCOc1ccc(CNCCCn2ccnc2)cc1Br`, in that order: -5.78% and -77.4%.
Taken in the same sequence, the figures for `Cc1ccc([C@]2(O)CC[C@H]3CN(Cc4cc(C)c(O)c(C)c4)C[C@H]32)nc1` were 3.29% and -2.26%.
In the case of `Cc1nn(C)c(C)c1C1CCCN1Cc1nc(C2CC2)no1` (configuration not stated), the Percent Effect in assay [1] is -10.2%; in assay [2], -15.8%.
For `Cc1cc(CN2CCN(C(=O)NC(C)Cn3ccnc3)CC2)no1` (configuration not stated), in that order: -1.75% and 21%.
For `Cc1nc(C)n(CC2CCCN2CCc2cccs2)n1` (configuration not stated), the Percent Effect in assay [1] is -0.678%; in assay [2], -28.6%.
For `Cc1cccc(-n2cc(C(=O)N3CCn4c(C)nnc4C3)nn2)c1`, the Percent Effect is -2.42% in assay [1] and -92.9% in assay [2].
As to `O=C(COc1cccc2c1CCC2=O)NCc1ccccc1F`, the Percent Effect in assay [1] is 10.4%; in assay [2], -7.67%.
For `CC(C)c1nc(CN2CCCN(Cc3nnc(C4CC4)o3)CC2)no1`, in that order: -3.22% and -24.4%.
Consider `CCOc1ccnc(N2CCN(C(=O)C(C)(C)C#N)CC2)n1`, for which the figures for the Percent Effect in assay [1] and in assay [2] were 4.55% and 37.3%, respectively.
Take `CC(=O)NCC(=O)N1Cc2nccn2CC(CN2CCCC2)C1` (configuration not stated): the Percent Effect in assay [1] is -4.29%; in assay [2] it was 2.69%.
For `CC(=O)N(Cc1noc(C)n1)C1CCN(Cc2ccccc2C#N)C1` (configuration not stated), in that order: 2.26% and -3.66%.
For `COCC1CCN(c2cc(C3CN(C)CCO3)nc(C)n2)CC1` (configuration not stated), in that order: -1.84% and -3.4%.
For `COCC(=O)N1CCC[C@]2(C(=O)N(C)C)CN(c3ccccn3)C[C@@H]2C1`, in that order: -2.71% and -6.93%.
For the compound `O=C(NCc1cc[nH]n1)N1CCCCC(N2CCCC2)C1` (configuration not stated), the figures for the Percent Effect in assay [1] and in assay [2] were 2.84% and 14.9%, respectively.
Regarding `COCCc1ncc(CN2CCC(Oc3ccccc3C)CC2)cn1`, the Percent Effect in assay [1] was 1.13%; in assay [2] it was 1.32%.
In the case of `Cc1cc2cc(C(=O)N3CC[C@H](O)[C@]4(CCCO4)C3)ccc2o1`, the Percent Effect in assay [1] is 1.13%; in assay [2], -10.1%.
Taken in the same sequence, the figures for `Cc1cccc(CCC(=O)N2CCCC(c3cc(C(N)=O)[nH]n3)C2)c1` (configuration not stated) were -0.161% and -10.2%.
Regarding `O=C(c1cnoc1)N1CCC[C@]2(C[C@@H](OCc3ccccn3)CO2)C1`, the Percent Effect in assay [1] is -4.58%; in assay [2], -20.4%.
As for `COCC(=O)N1CCC(c2nccn2CC2CC2)CC1`, the results for the Percent Effect in assay [1] and in assay [2] were -0.435% and -12.6%, respectively.
For `O=C([C@@H]1C[C@@H]2CCN(CCc3ccccc3)C[C@H]2O1)N1CCCC1`, in that order: -0.868% and -14.6%.
As for `Cc1cc(C)n(-c2ccc(CNCc3ccc(OC(C)C)cc3)cn2)n1`, the Percent Effect was -4.39% in assay [1] and 29.5% in assay [2].
Taken in the same sequence, the figures for `COCC(=O)N1CCCC2(CCN(c3ccsc3)C2=O)C1` (configuration not stated) were -1.49% and 0.668%.
As to `CN(C)c1ncnc2c1CCN(CC1CCOC1)CC2` (configuration not stated), the values for the Percent Effect in assay [1] and in assay [2] were -1.82% and -26.9%, respectively.
On to `O=S(=O)(c1cccs1)N1CCCn2nnc(CN3CCCCC3)c2C1`, for which the Percent Effect in assay [1] was 5.59%; in assay [2], -16.9%.
For `O=C(Nc1cccnc1)[C@H]1C[C@@H]2CN(C(=O)NC3CCCC3)C[C@H]1O2`, in that order: 2.61% and -2.93%.
For `COc1c(CNCC(O)c2cccc(F)c2)c(C(C)C)nn1C` (configuration not stated), in that order: 7.7% and 15.6%.
Taken in the same sequence, the figures for `CCc1nccn1C1CCCN(C(=O)c2cnc3ccccc3n2)C1` (configuration not stated) were 1.02% and 11.4%.
On to `Cn1cc(CN2CC[C@@H]3O[C@H](C(=O)N4CCOCC4)C[C@@H]32)cn1`, for which the results for the Percent Effect in assay [1] and in assay [2] were 0.521% and -23.7%, respectively.
For `CN1CCN(Cc2cn3c(n2)CN(C(=O)N2CCOCC2)CC3)CC1`, in that order: 5.44% and -16.4%.
Take `CC(O)CN1CCC(CNCc2ccccc2Br)CC1` (configuration not stated): the Percent Effect was 1.21% in assay [1] and -20.4% in assay [2].
Taken in the same sequence, the figures for `COCCO[C@@H]1CCN(Cc2csc(C)n2)[C@H]1Cc1ccccc1` were 3.03% and 1.09%.
For `Fc1ccc(OCCCN2CCOC(Cn3cncn3)C2)cc1` (configuration not stated), in that order: -6.13% and -10.5%.
For `Cc1cc(N2CCC(Cc3ccccc3)CC2)nc(-c2ccncc2)n1`, in that order: -0.602% and -32.9%.
For the compound `CCOc1ncccc1NC(=O)NC1CCCN(c2ncccn2)C1` (configuration not stated), the Percent Effect in assay [1] was 0.879%; in assay [2] it was -17.5%.
Taken in the same sequence, the figures for `CC(C)c1nccn1C1CCCN(C(=O)c2ccnc(N(C)C)c2)C1` (configuration not stated) were 2.16% and -29.7%.
Taken in the same sequence, the figures for `COc1cccc(C2CC(=O)Nc3nc(N)sc32)c1OC` (configuration not stated) were 65.3% and -20%.
